LANA-H2A inh – blocks KSHV LANA binding to histone H2A/H2B; Q9QR71; cell-free LANA-H2A/H2B peptide, fluorescence polarization; inhibition, % (concentration not given with the values); 320,000 compounds, 0.6% hits; in the data active means inhibition mostly above about 10%, no sharp cut-off; inactive means mostly below about 6.7%
Rtt109 Vps75 – C. albicans Rtt109 histone acetyltransferase inhibition | Q5AAJ8 | inhibition, % at 34.9 µM | 330,000 compounds, 0.16% hits | AID 540336 | purified Rtt109/Vps75, ThioGlo CoA-SH fluorescence, 4 h;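 active means inhibition of at least 50% in every replicate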
rCAG binder – binds r(CAG) RNA repeats; 370,000 compounds, 1.3% hits; inhibition, % at 3 µM; r(CAG) RNA repeat, TO-PRO-1 dye displacement fluorescence;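 active means inhibition above the plate cutoff, the mean of all test compounds on that plate plus 3 SD, cut at about 35% in these data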;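 further: 0% = DMSO alone and 100% = 100 µM mitoxantrone as full dye displacement; higher means more dye released from RNA so lower well fluorescence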
PRMT1 inh – PRMT1 (human) inhibition, primary screen; Q99873; recombinant PRMT1, activity-based probe fluorescence polarization; inhibition, % at 2.79 µM; 370,000 compounds, 1.3% hits; AID 652257;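 active means inhibition above about 21% made by adding two undisclosed values, limit read from the data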
Target sequence (Q99873 whole entry, looked up): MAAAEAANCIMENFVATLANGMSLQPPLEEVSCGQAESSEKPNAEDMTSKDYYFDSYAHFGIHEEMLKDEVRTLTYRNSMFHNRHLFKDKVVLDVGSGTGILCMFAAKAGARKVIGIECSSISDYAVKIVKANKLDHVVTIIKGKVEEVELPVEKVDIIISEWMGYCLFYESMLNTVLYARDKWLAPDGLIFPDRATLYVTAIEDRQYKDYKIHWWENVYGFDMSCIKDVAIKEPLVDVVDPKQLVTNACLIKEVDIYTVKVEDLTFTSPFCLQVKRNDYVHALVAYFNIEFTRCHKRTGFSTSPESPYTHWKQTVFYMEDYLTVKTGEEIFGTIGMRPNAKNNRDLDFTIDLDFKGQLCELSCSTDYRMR
ABHD5-PLIN5 inh – ABHD5-PLIN5 protein interaction inhibition | Split G. princeps luciferase complementation, luminescence, 4 h | Q00G26+Q8WTS1 | AID 602281 | inhibition, % at 4 µM | 360,000 compounds, 0.78% hits;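 active means inhibition above the mean inhibition across every tested compound plus 3 SD, cut at about 22% in these data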;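 further: 0% = DMSO only wells and the 100% control is not disclosed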
ALR H2O2 inh – inhibitors of human sulfhydryl oxidase ALR; P55789; purified ALR, DTT oxidation, H2O2 HRP-luminol luminescence; inhibition, % (test concentration not listed); 290,000 compounds, 3.8% hits; AID 485317;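 active means mean replicate inhibition above about 79%, with every replicate also reaching it, limit read from the data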
Target sequence (P55789 whole entry, looked up): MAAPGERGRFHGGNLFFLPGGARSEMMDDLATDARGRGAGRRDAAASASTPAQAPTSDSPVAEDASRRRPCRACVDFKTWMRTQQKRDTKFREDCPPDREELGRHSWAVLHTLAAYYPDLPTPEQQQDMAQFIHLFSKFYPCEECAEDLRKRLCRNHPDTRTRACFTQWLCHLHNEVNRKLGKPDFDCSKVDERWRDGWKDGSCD
* marks the source's active call; other numbers are inactive results; ! = not active in a repeat. Sampled rows, rich in hits. Any-hit rate of the full collection: about 5.9%.

`Cc1ccc(C)c(SCC(=O)N(C)CC(=O)Nc2ccc(N3CCOCC3)cc2)c1` gave LANA-H2A inh -3.4, Rtt109 Vps75 -3.2, rCAG binder 4.2, PRMT1 inh 6.0, ABHD5-PLIN5 inh -8.2 and ALR H2O2 inh 98.3*.
COc1ccc(NC2CCCN(C(=O)Cn3ccc(C)n3)C2)cc1OC (centres undefined) was read as LANA-H2A inh 7.7, Rtt109 Vps75 31.3, rCAG binder -2.2, PRMT1 inh 2.4, ABHD5-PLIN5 inh -2.4 and ALR H2O2 inh 99.0*.
For Cc1ccc(Nc2c(-c3ccccc3O)nc3cnccn23)cc1 the results were LANA-H2A inh -1.5, Rtt109 Vps75 -3.9, rCAG binder 3.8, PRMT1 inh 1.9, ABHD5-PLIN5 inh 3.9 and ALR H2O2 inh 98.9*.
`COc1ccc(-n2c(CCc3ccccc3)n[nH]c2=S)cc1` gave LANA-H2A inh 5.0, Rtt109 Vps75 4.7, rCAG binder -0.9, PRMT1 inh 1.9, ABHD5-PLIN5 inh -5.3 and ALR H2O2 inh 9.7.
Screening c1ccc(Nc2cccc(Nc3ccccc3)c2)cc1 returned LANA-H2A inh 0.4, Rtt109 Vps75 -1.1, rCAG binder -2.7, PRMT1 inh 18.0, ABHD5-PLIN5 inh -18.4 and ALR H2O2 inh 97.9*.
Screening O=C(CSc1nc2cc(Cl)ccc2s1)NC(=O)NCc1ccco1 returned LANA-H2A inh 4.1, Rtt109 Vps75 28.0, rCAG binder 13.3, PRMT1 inh 21.2*, ABHD5-PLIN5 inh 21.8 and ALR H2O2 inh -6.5.
For Cc1ccc([C@@H]2CC(=O)[C@@H]3CN(S(=O)(=O)c4ccc(C)cc4)[C@H](c4ccc(Cl)cc4)C[C@@H]3N2S(=O)(=O)c2ccc(Cl)cc2)cc1 the results were rCAG binder 10.6, PRMT1 inh 1.0 and ABHD5-PLIN5 inh -6.3.
For COc1ccccc1CCC(=O)Oc1ccccc1C#N the results were LANA-H2A inh 0.5, Rtt109 Vps75 -6.0, rCAG binder -4.9, PRMT1 inh 0.5, ABHD5-PLIN5 inh 1.5 and ALR H2O2 inh 84.9*.
N#C/C(=C\c1ccc(N2CCOCC2)cc1)c1ccccc1 was read as LANA-H2A inh -5.5, Rtt109 Vps75 -7.4, rCAG binder 1.8, PRMT1 inh -1.5, ABHD5-PLIN5 inh 8.8 and ALR H2O2 inh 65.3.
Screening COc1ccc(N(CC(=O)Nc2cc(C)ccc2OC)S(=O)(=O)c2c(C)noc2C)cc1 returned LANA-H2A inh -0.1, rCAG binder -3.3, PRMT1 inh -4.2, ABHD5-PLIN5 inh 4.8 and ALR H2O2 inh -3.1.
Screening CN(C)CC(=O)N[C@@H]1C[C@@H]2O[C@@H](CO)CC[C@@H]2O[C@@H]1CCc1ccc(C2=CCCCC2)cc1 returned rCAG binder -1.6 and PRMT1 inh 0.7.
c1ccc(Nc2nc(Nc3ccccc3)nc(N3CCNCC3)n2)cc1 was read as LANA-H2A inh -0.1, Rtt109 Vps75 -7.2, rCAG binder 8.8, PRMT1 inh -3.2, ABHD5-PLIN5 inh 5.3 and ALR H2O2 inh -17.0.
Screening Cc1ccc(S(=O)(=O)Cc2ccc([N+](=O)[O-])cc2)cc1 returned LANA-H2A inh 15.8*, Rtt109 Vps75 0.4, rCAG binder 7.2, PRMT1 inh 0.5, ABHD5-PLIN5 inh -0.4 and ALR H2O2 inh 7.2.
COCC(=O)N[C@H]1CC[C@@H](CC(=O)NCc2ccccc2OC)O[C@@H]1CO was read as rCAG binder 0.0, PRMT1 inh -6.3 and ABHD5-PLIN5 inh -7.4.
For COc1ccc(NC(=O)C2CCN(S(=O)(=O)c3cccs3)CC2)cc1OC the results were LANA-H2A inh -5.4, Rtt109 Vps75 3.9, rCAG binder 3.0, PRMT1 inh -2.8 and ABHD5-PLIN5 inh 2.4.
`CCCCNC(=O)C[C@@H]1C(=O)N(Cc2ccc(OC)cc2)C2=CCN(C(=O)OC(C)(C)C)C[C@]21C(=O)OCC` gave rCAG binder -1.9 and PRMT1 inh -1.3.
`c1ccc2c(C3=NNC(=NC4CCCCC4)SC3)c[nH]c2c1` gave LANA-H2A inh -1.3, rCAG binder 15.1, PRMT1 inh 4.0, ABHD5-PLIN5 inh -9.6 and ALR H2O2 inh 14.6.
`S=c1[nH]nc(-c2ccc(Br)cc2)n1-c1ccc(Br)cc1` gave LANA-H2A inh -1.8, Rtt109 Vps75 10.2, rCAG binder 12.4, PRMT1 inh 7.4, ABHD5-PLIN5 inh 0.8 and ALR H2O2 inh inconclusive.
Screening COc1ccc(C(=O)/C=C/Nc2ccc(S(=O)(=O)Nc3cc(OC)nc(OC)n3)cc2)c(OC)c1 returned LANA-H2A inh 17.2*, Rtt109 Vps75 6.1, rCAG binder 32.4, PRMT1 inh 3.0 and ABHD5-PLIN5 inh 2.4.
`COc1cc2cc(CN(Cc3nnnn3Cc3ccccc3)CC3CCCO3)c(=O)[nH]c2cc1OC` (centres undefined) gave Rtt109 Vps75 -99.8, rCAG binder -3.7, PRMT1 inh 13.4 and ABHD5-PLIN5 inh -3.2.
Screening C=CCSc1nnc(NC(=O)Cn2cnc3c2c(=O)n(C)c(=O)n3C)s1 returned LANA-H2A inh 77.6*, Rtt109 Vps75 -7.5, rCAG binder 1.1, PRMT1 inh 4.5, ABHD5-PLIN5 inh 0.7 and ALR H2O2 inh 4.3.
Screening N/C(=N\C(=O)OCc1ccccc1)N(Cc1ccccc1)C(C#CC1=CCCCC1)Cc1ccccc1 (centres undefined) returned rCAG binder 11.5 and PRMT1 inh 3.8.
`COc1ccc(S(=O)(=O)N2CCC(Nc3ccccc3Cl)CC2)cc1` gave LANA-H2A inh 38.0*, Rtt109 Vps75 5.7, rCAG binder -2.6, PRMT1 inh -2.1, ABHD5-PLIN5 inh -5.3 and ALR H2O2 inh -4.3.
Screening CCOC(=O)C1=C(O)/C(=C/c2ccc(OCC(=O)O)c(OCC)c2)SC1=Nc1ccccc1 returned LANA-H2A inh 2.8, Rtt109 Vps75 28.8, rCAG binder 15.3, PRMT1 inh 1.5, ABHD5-PLIN5 inh 3.2 and ALR H2O2 inh 52.1.
For Cc1ccc(SC(=O)COc2ccccc2C)cc1 the results were LANA-H2A inh 1.8, Rtt109 Vps75 2.0, rCAG binder -2.2, PRMT1 inh 14.2, ABHD5-PLIN5 inh 4.4 and ALR H2O2 inh 98.8*.
For CC1(C)S[C@@H]2[C@H](NC(=O)[C@H](N)c3ccccc3)C(=O)N2[C@H]1C(=O)O the results were LANA-H2A inh 1.5, Rtt109 Vps75 2.4, rCAG binder 57.8*!, PRMT1 inh 2.2, ABHD5-PLIN5 inh 5.2 and ALR H2O2 inh 3.4.
For O=C(c1cccc([N+](=O)[O-])c1)c1ccc2c(c1)OCCOCCOCCOCCO2 the results were LANA-H2A inh 13.2*, rCAG binder -5.0, PRMT1 inh -9.1, ABHD5-PLIN5 inh -0.9 and ALR H2O2 inh -5.5.
For CCOC(=O)CSc1nc2sc3c(c2c(=O)n1-c1ccccc1)CCN(C(C)C)C3 the results were LANA-H2A inh 2.7, Rtt109 Vps75 -5.8, rCAG binder -4.7, PRMT1 inh 0.0, ABHD5-PLIN5 inh -10.7 and ALR H2O2 inh 99.6*.
`Cc1ccc(C(C(=O)NC(C)(C)C)N(CC2CCCO2)C(=O)CCC(=O)Nc2ccccn2)cc1` (centres undefined) gave LANA-H2A inh 22.3*, Rtt109 Vps75 -0.3, rCAG binder 2.7, PRMT1 inh 0.5 and ABHD5-PLIN5 inh 0.2.
Oc1ccc(/C=N/N2CCOCC2)c(O)c1O was read as LANA-H2A inh -0.8, Rtt109 Vps75 35.6, rCAG binder 2.5, PRMT1 inh 7.8, ABHD5-PLIN5 inh -14.8 and ALR H2O2 inh 98.5*.
`CN1CCCC1CCSc1ncccc1-c1nc2ccccc2[nH]1` (centres undefined) gave rCAG binder 6.9 and PRMT1 inh 0.6.

Screening data (PubChem BioAssay)
